31 molecules from ChEMBL document CHEMBL1157539, “Thousands of chemical starting points for antimalarial lead identification” (Nature, 2010) can be followed below.

Broadly, the Inhibition is the change of the read-out against control, counted positive when it falls. A higher Inhibition goes with a strong effect.

Common to all, as to format: functional
Assay [1] relates to Plasmodium falciparum. Description: GSK_TCMDC: Inhibition of Plasmodium falciparum 3D7 in whole red blood cells, using parasite LDH activity as an index of growth. Test compounds present at 2uM.
The test system of assay [2] is Plasmodium falciparum. Description: GSK_TCMDC: Inhibition of Plasmodium falciparum Dd2 in whole red blood cells, using parasite LDH activity as an index of growth. Test compounds present at 2uM.
Another assay has as its system HepG2. Briefly: GSK_TCMDC: Percent inhibition of human HepG2 cell line. Test compounds present at 10uM.

Take `COc1ccc2nccc([C@@H](O)CN3CCC(NCc4cnc5snnc5c4)C(F)C3)c2c1.Cl` (stereo partly drawn): the Inhibition was 83% in the assay with Plasmodium falciparum [1], 88% with Plasmodium falciparum [2] and 13% in the assay with HepG2.

For `Cc1cccc2nc(-c3cccc(-c4cccc(NC(=O)Nc5ccc(Cl)c(Cl)c5)c4)c3)[nH]c12`, the Inhibition with Plasmodium falciparum [1] worked out at 100%; in the assay with Plasmodium falciparum [2], 96%; in the assay with HepG2 it was 24%.

Take `CCOc1cc(Cc2cnc(N)nc2N)cc(OCC)c1O`: the Inhibition with Plasmodium falciparum [1] is 89%; in the assay on Plasmodium falciparum [2], 0%; with HepG2 it was 6%.

Regarding `Cl.Nc1c(C(=O)NCCCCN2CCN(c3nsc4ccccc34)CC2)sc2ccccc12`, the Inhibition with Plasmodium falciparum [1] was found to be 86%; with Plasmodium falciparum [2], 0%; in the assay on HepG2, 26%.

As to `CC(C)c1ccc(CN2CCC(CNC(=O)c3cc(-c4cccc(F)c4)cs3)C2)cc1.O=C(O)C(F)(F)F` (stereo not drawn), the Inhibition with Plasmodium falciparum [1] was found to be 100%; with Plasmodium falciparum [2], 46%; with HepG2, 59%.

For `CC(C)COc1ccc(Cl)cc1Cc1ccc(-c2nc3cc(F)c(F)cc3[nH]2)o1`, the Inhibition with Plasmodium falciparum [1] is on record as 95%; with Plasmodium falciparum [2] it was 96%; in the assay with HepG2, 27%.

For `CCN(CC)CCNc1c2ccc(Cl)cc2nc2ccc(OC)nc12.Cl`, the Inhibition was found to be 100% in the assay on Plasmodium falciparum [1], 99% in the assay on Plasmodium falciparum [2] and 20% in the assay with HepG2.

As to `N#Cc1cccc(NC(=O)c2ccc(S(=O)(=O)NCC3CCCN3CC3CCCCC3)cc2)c1.O=C(O)C(F)(F)F` (stereo not drawn), the Inhibition was determined as 88% with Plasmodium falciparum [1], 18% in the assay with Plasmodium falciparum [2] and 25% in the assay with HepG2.

For the molecule `COCCNCc1ncsc1-c1ccc2c(Nc3cc(O)c(Cl)cc3F)ccnc2c1`, the Inhibition with Plasmodium falciparum [1] is 100%; in the assay on Plasmodium falciparum [2], 92%; in the assay with HepG2, 0%.

With `Cc1cc(-c2c[nH]c3ncc(-c4cccc5ncccc45)cc23)ccc1C(=O)O.O=C(O)C(F)(F)F`, the Inhibition in the assay with Plasmodium falciparum [1] is 99%; in the assay on Plasmodium falciparum [2], 77%; in the assay on HepG2, 31%.

For the molecule `CC(C)CN1CCCN(Cc2cccc(NC(=O)c3cc4ccccc4s3)c2)CC1.O=C(O)C(F)(F)F`, the Inhibition in the assay with Plasmodium falciparum [1] is 87%; in the assay with Plasmodium falciparum [2], 6%; in the assay with HepG2 it was 5%.

In the case of `Cc1ccc(F)c(OCC2CCN(c3ncc(C(=O)NC4CC4)cc3Cl)CC2)c1`, the Inhibition was found to be 96% in the assay on Plasmodium falciparum [1], 95% with Plasmodium falciparum [2] and 9% with HepG2.

For the molecule `Br.CCCCCCCN(CCCCCCC)CCNc1cc(C)nc2ccccc12`, the Inhibition with Plasmodium falciparum [1] is listed as 89%; in the assay on Plasmodium falciparum [2], 31%; in the assay with HepG2, 39%.

In the case of `CCc1ccc(CN2CCC(C(=O)Nc3ccc(-c4nc5ccccc5[nH]4)cc3)CC2)o1`, the results for the Inhibition with Plasmodium falciparum [1], in the assay with Plasmodium falciparum [2] and with HepG2 were 99%, 94% and 29%, respectively.

With `O=C(COc1ccccc1)Nn1cnc2ccccc21`, the Inhibition in the assay on Plasmodium falciparum [1] is 91%; in the assay with Plasmodium falciparum [2], 0%; in the assay on HepG2, 2%.

`COc1cccc(NC(=O)c2nc(N3CCN(c4ccncc4)CC3)ccc2Cl)c1.O=C(O)C(F)(F)F`: the Inhibition was 97% with Plasmodium falciparum [1], 65% in the assay with Plasmodium falciparum [2] and 14% with HepG2.

With `O=C(NCc1cccc(C(F)(F)F)c1)c1ccc(CNC(=O)c2ccc(O)c(-c3ccc(Cl)c(Cl)c3)c2)cc1`, the Inhibition in the assay with Plasmodium falciparum [1] came to 92%; with Plasmodium falciparum [2], 15%; in the assay on HepG2, 7%.

With `NC1CCCN(Cc2ccc(-c3ccc(-c4nc5ccccc5[nH]4)s3)cc2)C1.O=C(O)C(F)(F)F` (stereo not drawn), the Inhibition was found to be 100% in the assay with Plasmodium falciparum [1], 99% with Plasmodium falciparum [2] and 40% in the assay with HepG2.

Take `CN(C)C(=O)O[C@@H]1CN[C@H](C#Cc2cc3ncnc(Nc4ccc5c(cnn5Cc5cccc(F)c5)c4)c3s2)C1.Cl`: the Inhibition worked out at 97% in the assay with Plasmodium falciparum [1], 68% in the assay with Plasmodium falciparum [2] and 0% with HepG2.

Turning to `Oc1cc(-c2cccc(C(F)(F)F)c2)nc(Nc2ccc(Cl)c(Cl)c2)n1`, the results for the Inhibition in the assay on Plasmodium falciparum [1], in the assay on Plasmodium falciparum [2] and with HepG2 were 97%, 97% and 57%, respectively.

`O=C(/C=C/c1ccc(Cl)c(Cl)c1)NCCCCCN1CCCC(C(=O)Nc2ccc(Cl)c(Cl)c2)C1` (stereo not drawn): the Inhibition is 100% with Plasmodium falciparum [1], 11% with Plasmodium falciparum [2] and 53% in the assay on HepG2.

As for `COC(=O)c1cccc(OCCNC2CCN(C[C@H](O)c3ccnc4ccc(OC)cc34)CC2)c1.O=C(O)C(=O)O`, the values for the Inhibition in the assay with Plasmodium falciparum [1], in the assay with Plasmodium falciparum [2] and with HepG2 were 100%, 96% and 0%, respectively.

Regarding `CCN(CC)CCN(Cc1ccc(-c2ccc(C(F)(F)F)cc2)cc1)C(=O)Cn1c(CCc2cccc(F)c2F)cc(=O)c(C)c1C.O=C(O)C(O)C(O)C(=O)O`, the Inhibition in the assay with Plasmodium falciparum [1] worked out at 97%; with Plasmodium falciparum [2] it was 87%; with HepG2 it was 35%.

As to `Cc1cccn2c(=O)c3cc(C(=O)NC4CCCCC4)c(=N)n(CCCn4ccnc4)c3nc12`, the Inhibition was found to be 100% in the assay with Plasmodium falciparum [1], 8% in the assay on Plasmodium falciparum [2] and 1% in the assay on HepG2.

In the case of `O=C(NCCNc1ccnc(Nc2ccc(F)cc2)n1)Nc1ccc2c(c1)OCO2`, the Inhibition came to 97% with Plasmodium falciparum [1], 3% in the assay on Plasmodium falciparum [2] and 15% with HepG2.

Consider `CN(C)CCc1coc2ccc(C(=O)Nc3ccc(-c4ccc(O)cc4)cc3)cc12`, for which the Inhibition in the assay with Plasmodium falciparum [1] is 100%; with Plasmodium falciparum [2], 40%; with HepG2, 28%.

With `O=C(Nc1cccc(-c2ccc(-c3nc4cc(C(F)(F)F)ccc4[nH]3)cc2)c1)c1csnn1`, the values for the Inhibition in the assay with Plasmodium falciparum [1], with Plasmodium falciparum [2] and with HepG2 were 98%, 93% and 23%, respectively.

For `CN(C)CCNc1cc(-c2cccnc2)nc(-c2ccncc2)n1`, the Inhibition in the assay with Plasmodium falciparum [1] is on record as 100%; with Plasmodium falciparum [2] it was 98%; in the assay with HepG2 it was 33%.

As for `O=C(c1cccc(Br)c1)N1CCN(c2ccc([N+](=O)[O-])c(NC3CC3)c2)CC1`, the results for the Inhibition with Plasmodium falciparum [1], in the assay with Plasmodium falciparum [2] and in the assay with HepG2 were 99%, 100% and 5%, respectively.

As for `COc1cc2c(cc1OCCN1CCC(N)CC1)N(C(=O)/C=C/c1ccccc1Cl)CC2.Cl`, the Inhibition with Plasmodium falciparum [1] was 91%; with Plasmodium falciparum [2], 18%; with HepG2, 19%.

On to `O=C(NCCCCN1CCC(c2ccc3c(c2OCCN2CCCC2)CCCC3)CC1)c1ccc(-c2ccc(C(F)(F)F)cc2)cc1`, for which the values for the Inhibition in the assay with Plasmodium falciparum [1], with Plasmodium falciparum [2] and with HepG2 were 100%, 81% and 25%, respectively.
